Measurements taken from article PMC7862700, “An all-to-all approach to the identification of sequence-specific readers for epigenetic DNA modifications on cytosine”.

Key:
Test in all cases: DAPPL (digital affinity profiling via proximity ligation, sequencing); 10 mM Tris-HCl pH 7.5, 50 mM NaCl, 1 mM DTT, 4% glycerol, room temperature, 30 min; GST-TFs on glutathione beads, 16-mer random dsDNA library, 0.1% formaldehyde crosslink after washing; high values mean tight binding
Conditions in all cases: protein: recombinant; tags: N-terminal GST; dsDNA, one strand shown
FLI1 = biological target: T1, FLI1 (Homo sapiens, UniProt Q01543 1-452)
T1 sequence: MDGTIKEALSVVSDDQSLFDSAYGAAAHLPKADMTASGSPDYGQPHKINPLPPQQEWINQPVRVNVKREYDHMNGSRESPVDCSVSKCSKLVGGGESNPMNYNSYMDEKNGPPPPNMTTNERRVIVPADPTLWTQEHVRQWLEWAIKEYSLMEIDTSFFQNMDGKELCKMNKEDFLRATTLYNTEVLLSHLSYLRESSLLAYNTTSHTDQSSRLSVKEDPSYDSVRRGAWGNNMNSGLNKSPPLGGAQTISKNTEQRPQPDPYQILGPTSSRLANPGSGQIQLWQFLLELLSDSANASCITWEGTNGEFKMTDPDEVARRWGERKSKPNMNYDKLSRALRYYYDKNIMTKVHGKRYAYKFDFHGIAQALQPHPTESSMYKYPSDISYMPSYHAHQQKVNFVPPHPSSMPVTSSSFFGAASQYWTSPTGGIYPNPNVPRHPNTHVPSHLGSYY
Summary of the method: (§1)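 Binding signal is defined as a hexamer's read frequency for one factor over its frequency for the tag-only sample. To obtain reads, GST-fused human transcription factors were expressed in yeast, captured on glutathione beads, barcoded with DNA and pooled with that sample. Pools met 200 nmole of a 16-mer random double-stranded DNA library in Tris/NaCl/DTT/glycerol buffer for 30 min at room temperature before washing, 0.1% formaldehyde crosslinking, proximity ligation (BsaI/T4 ligase, 1 h, 37 °C), PCR and Illumina NextSeq500 sequencing.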

ELK1 = biological target: T2, ELK1 (Homo sapiens, UniProt P19419 1-428)
T2 sequence: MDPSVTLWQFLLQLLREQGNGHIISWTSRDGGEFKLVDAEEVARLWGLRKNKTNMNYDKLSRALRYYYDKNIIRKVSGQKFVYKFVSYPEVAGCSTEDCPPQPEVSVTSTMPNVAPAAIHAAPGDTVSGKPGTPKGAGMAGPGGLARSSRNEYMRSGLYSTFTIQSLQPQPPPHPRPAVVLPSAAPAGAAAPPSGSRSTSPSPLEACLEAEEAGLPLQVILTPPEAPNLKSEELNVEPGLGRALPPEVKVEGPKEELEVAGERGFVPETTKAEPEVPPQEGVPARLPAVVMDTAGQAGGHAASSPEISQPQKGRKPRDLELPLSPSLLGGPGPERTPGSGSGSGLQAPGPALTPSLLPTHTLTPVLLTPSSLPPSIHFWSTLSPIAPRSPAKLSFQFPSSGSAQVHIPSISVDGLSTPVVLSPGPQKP
Summary of the method: as §1

GABPA = biological target: T3, GABPA (Homo sapiens, UniProt Q06546 1-454)
T3 sequence: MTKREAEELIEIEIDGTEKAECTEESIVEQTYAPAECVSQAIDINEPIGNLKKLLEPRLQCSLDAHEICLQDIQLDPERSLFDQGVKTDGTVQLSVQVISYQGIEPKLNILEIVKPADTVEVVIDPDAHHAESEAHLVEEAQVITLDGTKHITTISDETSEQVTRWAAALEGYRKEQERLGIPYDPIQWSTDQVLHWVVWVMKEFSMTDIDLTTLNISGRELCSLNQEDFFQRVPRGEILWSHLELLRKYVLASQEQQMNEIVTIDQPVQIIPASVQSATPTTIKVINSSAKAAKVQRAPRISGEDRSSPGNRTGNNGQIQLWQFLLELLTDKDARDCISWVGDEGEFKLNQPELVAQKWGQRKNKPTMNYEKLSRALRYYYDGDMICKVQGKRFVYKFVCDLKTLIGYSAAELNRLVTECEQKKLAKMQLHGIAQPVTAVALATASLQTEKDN
Summary of the method: as §1

ERG = biological target: T4, ERG (Homo sapiens, UniProt P11308 1-479)
T4 sequence: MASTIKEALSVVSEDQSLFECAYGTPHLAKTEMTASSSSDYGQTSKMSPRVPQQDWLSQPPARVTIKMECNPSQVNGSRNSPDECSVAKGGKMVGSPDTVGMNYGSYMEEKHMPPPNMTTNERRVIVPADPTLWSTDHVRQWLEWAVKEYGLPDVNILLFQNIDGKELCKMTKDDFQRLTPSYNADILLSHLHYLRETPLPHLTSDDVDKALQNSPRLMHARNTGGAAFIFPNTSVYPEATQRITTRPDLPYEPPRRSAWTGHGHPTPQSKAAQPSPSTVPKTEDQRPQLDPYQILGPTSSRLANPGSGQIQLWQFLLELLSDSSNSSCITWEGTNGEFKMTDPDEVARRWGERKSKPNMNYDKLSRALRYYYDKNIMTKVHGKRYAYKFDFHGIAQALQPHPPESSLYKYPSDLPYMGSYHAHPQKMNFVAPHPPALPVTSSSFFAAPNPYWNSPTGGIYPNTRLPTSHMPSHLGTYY
Summary of the method: as §1

ELF1 = ELF1 (Homo sapiens, UniProt P32519 1-619)
Summary of the method: as §1

EHF = biological target: T5, EHF (Homo sapiens, UniProt Q9NZC4 1-300)
T5 sequence: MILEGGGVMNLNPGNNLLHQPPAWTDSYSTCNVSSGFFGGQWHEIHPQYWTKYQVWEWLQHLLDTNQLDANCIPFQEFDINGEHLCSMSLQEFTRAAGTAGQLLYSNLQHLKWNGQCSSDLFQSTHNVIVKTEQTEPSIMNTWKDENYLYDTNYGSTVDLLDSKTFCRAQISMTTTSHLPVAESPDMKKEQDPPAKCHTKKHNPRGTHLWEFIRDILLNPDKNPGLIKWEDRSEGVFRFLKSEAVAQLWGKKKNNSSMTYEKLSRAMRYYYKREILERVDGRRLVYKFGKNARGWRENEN
Summary of the method: as §1

SPI1 = SPI1 (Homo sapiens, UniProt P17947 1-270)
Summary of the method: as §1

SPIB = SPIB (Homo sapiens, UniProt Q01892 1-262)
Summary of the method: as §1

ELK3 = biological target: T6, ELK3 (Homo sapiens, UniProt P41970 1-407)
T6 sequence: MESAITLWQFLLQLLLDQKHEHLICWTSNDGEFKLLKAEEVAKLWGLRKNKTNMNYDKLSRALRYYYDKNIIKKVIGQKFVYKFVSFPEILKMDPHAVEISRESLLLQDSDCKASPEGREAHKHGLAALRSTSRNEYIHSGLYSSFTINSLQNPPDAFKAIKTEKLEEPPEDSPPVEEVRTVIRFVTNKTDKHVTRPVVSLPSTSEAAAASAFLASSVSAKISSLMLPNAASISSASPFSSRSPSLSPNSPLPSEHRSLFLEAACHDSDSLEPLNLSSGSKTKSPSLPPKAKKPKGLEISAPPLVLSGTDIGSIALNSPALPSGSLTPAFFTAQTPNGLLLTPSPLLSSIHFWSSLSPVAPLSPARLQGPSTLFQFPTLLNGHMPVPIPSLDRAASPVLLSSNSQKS
Summary of the method: as §1

SPIB, sequence (Q01892 whole entry): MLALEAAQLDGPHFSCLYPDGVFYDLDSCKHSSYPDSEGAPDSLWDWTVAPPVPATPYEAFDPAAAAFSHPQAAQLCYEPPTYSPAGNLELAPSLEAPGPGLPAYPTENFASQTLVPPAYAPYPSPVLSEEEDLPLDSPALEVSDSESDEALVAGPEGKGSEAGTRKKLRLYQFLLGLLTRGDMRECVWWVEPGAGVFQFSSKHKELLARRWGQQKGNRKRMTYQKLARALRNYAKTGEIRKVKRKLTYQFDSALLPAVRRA
ELF1, sequence (P32519 whole entry): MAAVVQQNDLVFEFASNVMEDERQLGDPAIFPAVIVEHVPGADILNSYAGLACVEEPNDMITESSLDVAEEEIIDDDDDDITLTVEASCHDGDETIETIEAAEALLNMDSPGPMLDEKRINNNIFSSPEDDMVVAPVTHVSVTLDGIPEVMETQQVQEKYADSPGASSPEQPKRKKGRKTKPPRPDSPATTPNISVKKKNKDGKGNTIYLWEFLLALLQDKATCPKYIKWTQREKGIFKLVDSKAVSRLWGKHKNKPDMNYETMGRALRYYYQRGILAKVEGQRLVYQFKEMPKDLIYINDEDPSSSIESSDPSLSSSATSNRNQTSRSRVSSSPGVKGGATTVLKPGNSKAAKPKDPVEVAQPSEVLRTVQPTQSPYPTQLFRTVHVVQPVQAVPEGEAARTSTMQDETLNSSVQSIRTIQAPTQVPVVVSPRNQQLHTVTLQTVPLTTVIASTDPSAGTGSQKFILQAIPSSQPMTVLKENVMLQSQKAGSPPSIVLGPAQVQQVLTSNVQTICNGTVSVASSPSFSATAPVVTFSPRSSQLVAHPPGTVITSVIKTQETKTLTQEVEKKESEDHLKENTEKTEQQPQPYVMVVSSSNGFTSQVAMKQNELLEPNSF

CATACC
binding signal (FLI1): 1.03 fold enrichment (6-mer frequency, TF over GST control) | binding signal (ELK1): 1.06 fold enrichment (6-mer frequency, TF over GST control) | binding signal (GABPA): 1.11 fold enrichment (6-mer frequency, TF over GST control) | binding signal (ERG): 1.03 fold enrichment (6-mer frequency, TF over GST control) | binding signal (ELF1): 1.09 fold enrichment (6-mer frequency, TF over GST control) | binding signal (EHF): 1.1 fold enrichment (6-mer frequency, TF over GST control) | binding signal (SPI1): 1.03 fold enrichment (6-mer frequency, TF over GST control) | binding signal (SPIB): 1.04 fold enrichment (6-mer frequency, TF over GST control) | binding signal (ELK3): 1.09 fold enrichment (6-mer frequency, TF over GST control)
